Data reported in PubChem BioAssay (NCATS).
Records with an inconclusive call do not appear. Where a call stands in place of a potency, no number is given. Active and inactive are the calls of the source. The call rests on the fitted dose curve; in most records, active means well fitted inhibition curve with a large enough effect; inconclusive means small, poorly fitted or top-dose-only effect; inactive means flat fitted curve, though single readings scatter. Where a SMILES comes first, the peptide text is derived from it. [ ]: non-standard residue; d: D form.

System: HEK293T
Experiment: qHTS assay to identify novel small-molecules to repurpose for Merkel cell carcinoma treatment (AID 1296009); further: nearly all actives have a fitted effect of over 60% in size
Details: MCC and control cell lines, CellTiter-Glo viability, 72 h; series mostly up to 44.8 µM
Procedure, shortened: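 Dose-response viability screen; 72 hr exposure at 37 degree celsius; CellTiter-Glo added, 10 min room temperature, luminescence read; RLUs scaled between no-cell and DMSO wells.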

Compound	Potency	outcome
CCOC(=O)[C@H](CCc1ccccc1)CC1(C(=O)N[C@H]2CCc3ccccc3N(CC(=O)O)C2=O)CCCC1	inactive	–
O=C(c1ccc(NS(=O)(=O)c2cccc3cccnc23)cc1)N1CCN(CC2CC2)CC1	inactive	–
CC(=O)O[C@H]1[C@H](Oc2ccccc2COC(=O)C2(O)C=CCCC2=O)O[C@H](CO)[C@@H](O)[C@@H]1O (some centres undefined)	inactive	–
CCCC(N[C@@H](C)C(=O)N1[C@H](C(=O)O)C[C@@H]2CCCC[C@@H]21)C(=O)OCC (some centres undefined)	inactive	–
C=CC(C)(O)CC/C=C(\C)C(=O)OC1CC2(C(=O)O)CCC3(C)C(=CCC4C5(C)CCC(OC6OC(COC7OCC(O)C(O)C7O)C(O)C(OC7OCC(O)C(O)C7O)C6OC6OC(CO)C(O)C(O)C6OC6OCC(O)C(O)C6O)C(C)(C)C5CCC43C)C2CC1(C)C (centres undefined)	–	inactive [at 9.27 µM]
COc1cc(/C=C/C(=O)OC(C)(C)C(OC2OC(CO)C(O)C(O)C2O)C(=O)OCc2ccc(OC3OC(CO)C(O)C(O)C3O)cc2)ccc1O (centres undefined)	inactive	–
CC1=C2C(=O)C=C(CO)[C@@H]2[C@H]2OC(=O)[C@H](C)[C@@H]2[C@@H](O)C1	inactive	–
CC1(C)NC2N(C1=O)c1ccccc1C2(O)CC(C(=O)O)n1cnc2ccccc2c1=O (centres undefined)	inactive	–
Cn1c(=O)c2nc(/C=C/c3cccc(Cl)c3)n(C)c2n(C)c1=O	inactive	–
C=C1CCC2C(C)(C(=O)O)CC(O)CC2(C)C1CC/C(C)=C/C(=O)O (centres undefined)	inactive	–
Cc1coc2c1CC1OC1(C)CCC1OC1(C)C2 (centres undefined)	inactive	–
COc1ccc(C)c2sc(NC(=O)c3ccncc3)nc12	inactive	–
C/C=C(\C)C(=O)O[C@@H]1CC2[C@@H](CC=C3C[C@@H](O[C@H]4C[C@H](OC)[C@H](O[C@H]5C[C@H](OC)[C@H](O[C@H]6C[C@H](OC)[C@H](O[C@H]7C[C@@H](OC)[C@H](O[C@@H]8O[C@H](CO)[C@@H](O)[C@H](O)[C@H]8O)[C@@H](C)O7)[C@@H](C)O6)[C@@H](C)O5)[C@@H](C)O4)CC[C@@]32C)[C@@]2(O)CC[C@H](C(C)=O)[C@@]12C (some centres undefined)	–	inactive [at 9.27 µM]
OC[C@H]1O[C@@H](Oc2cc(O)cc(-c3cc4ccc(O)cc4o3)c2)[C@H](O)[C@@H](O)[C@@H]1O	inactive	–
CC1CCC2(C)C(CC(O)C(O)C23CO3)C1(C)CCC1=CC(=O)OC1O (centres undefined)	inactive	–
CC1(C)CCCC2(C)C(CO)C3CCC2C31 (centres undefined)	inactive	–
Cc1c(N2C(=O)c3ccc(C(=O)O)cc3C2=O)c(=O)n(-c2ccccc2)n1C	inactive	–

Compound	Potency	outcome
CC1(C)CCC(C)(C)c2cc3c(cc21)Sc1ccccc1N=C3c1ccc(C(=O)O)cc1	inactive	–
CC(=O)N[C@H](Cc1ccc(O)cc1)C(=O)N[C@H](CCCN=C(N)N)C(=O)N[C@H](Cc1ccccc1)C(N)=O (Ac-[dY]-[dR]-[dF]-NH2)	inactive	–
COc1ccc(C(O[C@@H]2O[C@H](CO)[C@@H](O)[C@H](O)[C@H]2O)C(CO)Oc2ccc(/C=C/CO)cc2OC)cc1O (some centres undefined)	inactive	–
COc1ccccc1[C@@H]1C2=C(CC(C)(C)CC2=O)Nc2n[nH]c(C(F)(F)F)c21	inactive	–
C[C@]1(OC(=O)/C=C/c2ccccc2)C[C@H](O)[C@]2(O)C=CO[C@@H](O[C@@H]3O[C@H](CO)[C@@H](O)[C@H](O)[C@H]3O)C12 (some centres undefined)	inactive	–
COC1CC(OC2CCC3(C)C(=CCC4C3CCC3(C)C(C(C)O)CCC43O)C2)OC(C)C1OC1OC(C)C(OC2OC(COC3OC(COC4OC(CO)C(O)C(O)C4O)C(O)C(O)C3O)C(O)C(O)C2O)C(OC)C1O (centres undefined)	–	inactive [at 9.27 µM]
CC(=O)N[C@H]1CCN(c2ccc(C3=NOC(CN[S+](=O)([O-])C(C)C)C3)cc2F)C1 (some centres undefined)	inactive	–
CC[C@H]1OC(=O)[C@H](C)[C@@H](O[C@H]2C[C@@](C)(OC)[C@@H](O)[C@H](C)O2)[C@H](C)[C@@H](O[C@@H]2O[C@H](C)C[C@H](N(C)C)[C@H]2O)[C@@](C)(O)C[C@@H](C)[C@@H]2N[C@@H](COCCOC)OC([C@H]2C)[C@]1(C)O	inactive	–
Cc1cc(O)cc(Oc2cc(C)c(C(=O)O)c(O)c2)c1	inactive	–
CN1C(=O)c2ccccc2-n2c(nc3ccccc3c2=O)/C1=C/c1ccccc1	inactive	–
C=C1C(OC(C)=O)C(=O)C2C(C)(C)C(OC(C)=O)CCC2(C)C1CC(OC(C)=O)/C(C)=C/COC(C)=O (centres undefined)	inactive	–
CC[C@H](/C=C/[C@@H](C)[C@H]1CC[C@H]2[C@@H]3CC=C4C[C@@H](O)CC[C@]4(C)[C@H]3CC[C@]12C)C(C)C	–	inactive [at 4.96 µM]
N[C@@H](CC(=O)N1CCn2c(nnc2C(F)(F)F)C1)Cc1[nH]nc2c(F)c(F)ccc12	inactive	–
C/C=C1/[C@H](O[C@@H]2O[C@H](CO)[C@@H](O)[C@H](O)[C@H]2O)OC=C(C(=O)OC)[C@H]1CC(=O)O[C@@H]1O[C@H](CO)[C@@H](O)[C@H](O)[C@H]1O	inactive	–
COc1cc([C@H]2OC[C@@H]3[C@@H](c4ccc(O[C@@H]5O[C@H](CO)[C@@H](O)[C@H](O)[C@H]5O)c(OC)c4)OC[C@]23O)ccc1O	inactive	–
C[C@@H](Nc1cc(NS(=O)(=O)N2CCC2)nc(SCc2cccc(F)c2F)n1)[C@@H](O)CO	inactive	–
C=C1CCC(OC(C)=O)C2(C)CC3(O)OC(=O)C(C)=C3CC12 (centres undefined)	inactive	–
